Screens: PubChem BioAssay, NMMLSC
An excerpt weighted towards active compounds, which were near 1.2% of everything screened.
RGS8-Gao reg = modulates binding of RGS8 to human Galphao; response (percent of control binding), % at 10 µM; 220,000 compounds, 0.34% hits; AID 1423; multiplexed bead flow cytometry; actives lie on both sides; in the data active = response below about 60% or above about 140%; inactive = in between;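 note: Galphao activated as the GDP aluminium fluoride complex binding bead-coupled RGS8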
Target sequence (P09471 whole entry, looked up): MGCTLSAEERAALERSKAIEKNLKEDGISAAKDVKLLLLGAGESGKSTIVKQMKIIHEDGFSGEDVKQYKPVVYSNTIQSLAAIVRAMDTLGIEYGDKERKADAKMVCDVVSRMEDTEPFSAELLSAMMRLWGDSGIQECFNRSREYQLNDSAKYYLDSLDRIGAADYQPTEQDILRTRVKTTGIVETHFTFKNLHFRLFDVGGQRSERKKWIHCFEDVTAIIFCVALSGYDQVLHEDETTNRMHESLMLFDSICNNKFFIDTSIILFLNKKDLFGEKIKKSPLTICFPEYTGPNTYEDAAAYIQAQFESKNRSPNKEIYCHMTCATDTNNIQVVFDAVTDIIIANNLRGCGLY
RGS4-Gao reg = modulates binding of RGS4 to human Galphao. 220,000 compounds, 0.33% hits. Multiplexed bead flow cytometry; actives lie on both sides. P09471. binding response (% of control), % at 10 µM; in the data active = binding response below about 49% or above about 150%; inactive = in between;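 note: fluorescent Galphao activated with aluminum fluoride binding bead-coupled RGS4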
Avidin bead fluor = compound fluoresces at 488/530 nm on avidin beads. compound fluorescence 488/530 nm, flow cytometry; hits give high values. 220,000 compounds, 0.38% hits. fluorescence (KMESF) at 10 µM. AID 1775; in the data active = fluorescence above about 47
RGS7-Gao reg = modulates binding of RGS7 to human Galphao; P09471; Multiplexed bead flow cytometry; actives lie on both sides; binding response (% of control), % at 10 µM; 220,000 compounds, 0.35% hits; AID 1439; in the data active = binding response below about 49% or above about 150%; inconclusive = no clear call, values can overlap the other calls; inactive = in between;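 note: fluorescent Galphao held in activated GDP-AlF4 state binding bead-coupled RGS7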
RGS16-Gao HTS = modulates binding between human RGS16 and Galphao; 220,000 compounds, 0.38% hits; bead-based flow cytometry RGS16-Galphao binding, fluorescence; actives lie on both sides; binding response (% of control), % at 10 µM; O15492+P09471;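 note: Galphao activated by GDP with aluminum fluoride before binding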
Target sequence (O15492 whole entry, looked up): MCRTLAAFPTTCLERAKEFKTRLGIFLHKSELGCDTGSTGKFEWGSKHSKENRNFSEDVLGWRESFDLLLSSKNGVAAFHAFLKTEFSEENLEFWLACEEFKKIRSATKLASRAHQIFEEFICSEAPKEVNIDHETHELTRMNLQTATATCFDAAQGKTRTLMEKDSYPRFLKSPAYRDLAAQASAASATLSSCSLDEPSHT
Target sequence (P09471 whole entry, looked up): as the sequence (P09471 whole entry, looked up) above
GSH fluor = compound fluoresces at 488/530 nm on GSH beads. fluorescence (KMESF) at 10 µM. AID 1776. 190,000 compounds, 0.25% hits. GSH beads flow cytometry, compound fluorescence 488/530 nm; hits give high values; in the data active = fluorescence above about 89;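 note: glutathione beads carrying GST-tagged Bcl family fusion proteins plus one bare bead set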
RGS4-Gao HTS = regulators of human RGS4-Galphao interaction. shares compounds with RGS16-Gao HTS. multiplexed bead flow cytometry, RGS–Galpha-o binding. RGS4–Galpha-o binding response, % at 10 µM. 1,600 compounds, 99% hits;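 note: fluorescently labeled Galpha-o bound to GDP with aluminium fluoride binding biotinylated RGS beads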
Biotin-avidin = counter-screen: compounds disrupting biotin binding to avidin beads | streptavidin beads, fluorescein-biotin binding, flow cytometry | AID 1783 | shares compounds with RGS16-Gao HTS | inhibition, % at 10 µM | 1,700 tested, under 10 active;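 active = inhibition above 50%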;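 note: median green fluorescence of gated singlet beads compared with DMSO control wells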
RGS8-Gao confirm = confirmation of regulators of human RGS8-Galphao interaction | shares compounds with RGS16-Gao HTS | bead-based flow cytometry RGS8-Galphao binding, fluorescence; actives lie on both sides | 1,700 compounds, 3% hits | binding response (% of control), % at 10 µM | AID 1836; in the data active = binding response below about 72% or above about 130%; inactive = in between;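 note: Galphao activated as GDP AlF4 complex before binding bead RGS8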
RGS7-Gao single = RGS7-Galphao interaction regulation, single point confirmation; shares compounds with RGS16-Gao HTS; bead-based flow cytometry RGS7-Galphao binding; actives lie on both sides; response (percent of control binding), % at 10 µM; 1,700 compounds, 7.8% hits; in the data active = response below about 75% or above about 130%; inactive = in between;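 note: fluorescent Galphao activated with GDP and aluminum fluoride binding bead-coupled RGS7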
RGS16-Gao conf = confirmation of regulators of human RGS16-Galphao interaction | shares compounds with RGS16-Gao HTS | bead-based flow cytometry, RGS16-Galphao binding; actives lie on both sides | response (% of control binding), % at 10 µM | 1,700 compounds, 4% hits | AID 1838; in the data active = response below about 74% or above about 130%; inactive = in between;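 note: Galphao activated as the GDP aluminium fluoride complex binding bead-coupled RGS16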
RGS4-Gao confirm = RGS4-Galphao interaction regulation, single point confirmation. shares compounds with RGS16-Gao HTS. binding response (% of control), % at 10 µM. 1,700 compounds, 4% hits. RGS4-Galphao binding, multiplexed bead flow cytometry; actives lie on both sides; in the data active = binding response below about 74% or above about 130%; inactive = in between
RGS19-Gao conf = RGS19-Galphao interaction regulation, single point confirmation. shares compounds with RGS16-Gao HTS. bead-based flow cytometry RGS19-Galphao binding; actives lie on both sides. response (percent of control binding), % at 10 µM. 1,700 compounds, 5% hits. AID 1841; in the data active = response below about 50% or above about 160%; inactive = in between
Numbers stand for hits; – = inactive; ? = inconclusive; · = no result shown; [ ] = dose if it differs, or a comment. Unless noted, the rule behind the calls is not given here.

SMILES	RGS8-Gao reg	RGS4-Gao reg	Avidin bead fluor	RGS7-Gao reg	RGS16-Gao HTS	GSH fluor	Biotin-avidin	RGS8-Gao confirm	RGS7-Gao single	RGS16-Gao conf	RGS4-Gao confirm	RGS19-Gao conf	others
CCCn1c(N)nc2ccccc21	144.3[activator]	–	–	–	–	–	–	–	–	–	–	–	RGS4-Gao HTS=115.3
NNC(=O)c1csc(CS(=O)(=O)c2ccc(Cl)cc2)n1	–	–	–	?	–	·	–	–	–	–	–	–
Cc1ccc(C(=O)CNc2ccc(Cl)cc2)cc1	–	–	–	–	–	–	·	·	·	·	·	·
COc1ccc(N=C2S/C(=C\c3ccc(OCC(=O)O)cc3)C(=O)N2CCc2c[nH]c3ccccc23)cc1	–	–	–	–	–	–	·	·	·	·	·	·
COc1ccccc1Nc1nc(N)nc(CSC(=S)N2CC(C)CC(C)C2)n1 (stereo unspecified)	–	–	–	–	–	–	·	·	·	·	·	·
COc1ccc(C(CC(=O)Nc2ccccc2OC)n2cccc2)cc1 (stereo unspecified)	–	–	–	–	15	–	–	–	–	–	–	–	RGS4-Gao HTS=93
Cc1ccc(S(=O)(=O)NCC2CCC(C(=O)NCc3ccc4c(c3)OCO4)CC2)cc1 (stereo unspecified)	·	–	·	·	–	–	–	–	–	–	–	–
Cc1ccc(C(=O)C(OC(=O)CCC(=O)Nc2cccc(C)c2)c2ccccc2)cc1 (stereo unspecified)	–	–	–	–	–	–	·	·	·	·	·	·
COc1ccc(C(=O)OCc2cc3cccc(C)c3[nH]c2=O)cc1	–	–	–	–	–	–	·	·	·	·	·	·
Cc1cccc(OCC(=O)N2CCCc3ccccc32)c1	–	–	–	–	–	–	·	·	·	·	·	·
COc1ccc2c(Cl)c(C(=O)N/N=C/c3c(C)[nH]c4ccccc34)sc2c1	–	–	–	156.1[activator]	–	–	–	–	267.4[activator]	175.1[activator]	186.8[activator]	368.2[activator]	RGS4-Gao HTS=139.4
CC(C)CNC(=O)c1ccccc1SCC(=O)NC12CC3CC(CC(C3)C1)C2	–	–	–	–	23	–	–	–	–	–	–	–	RGS4-Gao HTS=78
CCOC(=O)Cc1csc(NC(=O)c2csc3c2CCCC3)n1	14.3	28.9	–	19.3	–	–	–	–	–	–	–	–
O=C(O)c1ccc2c(=O)n3cc(C(=O)c4ccccc4O)cc(Cl)c3nc2c1	–	–	–	?	–	·	·	·	·	·	·	·
CC1(C)Cc2ccccc2-c2nnc(-c3ccc4ccccc4n3)n21	–	–	–	–	19	–	–	–	–	–	–	–	RGS4-Gao HTS=78
CC[n+]1c(/C=C/C=C/N(C(C)=O)c2ccccc2)sc2cc(OC)ccc21	–	–	–	155[activator]	–	–	·	·	·	·	·	·	RGS4-Gao HTS=135
CCC(=O)N(Cc1ccco1)c1nc(C(=O)Nc2ccc(Cl)cc2)c(C)s1	–	–	–	–	–	–	·	·	·	·	·	·
CC#CC[N+](C)(C)CCCCCCCCCC	–	170.3[activator]	47	?	–	·	–	–	–	–	–	–
CCOc1ccc(C(=O)/C=C/c2cc(OC)c(OC)c(OC)c2)cc1	–	–	–	?	–	–	·	·	·	·	·	·
CNC(=S)N(Cc1ccccc1)Cc1cccnc1	–	–	–	?	–	·	·	·	·	·	·	·
O=C(CN1N=C(c2ccc(Cl)cc2)CCC1=O)NCCN1CCc2ccccc2C1	12.9	14.5	–	4.0	-2.4	–	–	–	–	–	–	–
COCCn1cnc2c1c(=O)n(CC(=O)OCC#N)c(=O)n2Cc1ccccc1	–	–	–	–	–	–	·	·	·	·	·	·
CC(C)(C)c1nc(NCCN2CCOCC2)c2nnn(Cc3ccccc3Cl)c2n1	153.1[activator]	–	–	–	–	–	–	–	70.3	–	–	–	RGS4-Gao HTS=128.7
CCOC(=O)Cn1cc(C#N)c2cccc(CC)c21	–	–	–	–	–	–	·	·	·	·	·	·
Cc1nn(CC(=O)N2CCc3ccccc3C2)c(C)c1[N+](=O)[O-]	–	–	–	–	–	–	·	·	·	·	·	·
SMILES	RGS8-Gao reg	RGS4-Gao reg	Avidin bead fluor	RGS7-Gao reg	RGS16-Gao HTS	GSH fluor	Biotin-avidin	RGS8-Gao confirm	RGS7-Gao single	RGS16-Gao conf	RGS4-Gao confirm	RGS19-Gao conf	others
CCc1cc(=O)oc2c(C)c(OCC(=O)N3CCCc4ccccc43)ccc12	159.1[activator]	–	–	–	–	–	–	–	–	–	–	–	RGS4-Gao HTS=133.1
Cc1ccc(OCC(=O)N/N=C\c2ccncc2)c(C)c1	–	–	–	–	177.1[activator]	–	·	·	·	·	·	·	RGS4-Gao HTS=105.8
CC(Sc1ncnc2ccccc12)C(=O)Nc1ccc2c(c1)OCO2 (stereo unspecified)	·	·	·	·	·	–	–	–	–	–	–	–
CCCCNC(=O)CN(CCc1ccccc1)S(C)(=O)=O	–	168.7[activator]	–	–	–	–	–	–	–	–	–	–
CC1(C)CCC(C)(C)NC(=S)N1	–	–	–	–	15	–	–	–	71	–	–	–	RGS4-Gao HTS=99
Cc1cc(C)cc(C(=O)OCC(=O)NCc2cccs2)c1	–	–	–	–	175.7[activator]	–	–	–	–	–	–	–	RGS4-Gao HTS=109.8
CC(C)(C)C(=O)Nc1ccccc1C(=O)OCC(=O)c1ccc2c(c1)OCCO2	–	–	–	–	–	–	·	·	·	·	·	·
Cc1ccc(-c2nnc(N3CC(C)OC(C)C3)c3ccccc23)cc1 (stereo unspecified)	–	–	–	–	–	–	·	·	·	·	·	·
O=[N+]([O-])c1cccc(/C=N/NS(=O)(=O)c2ccccc2)c1	–	–	–	–	–	–	·	·	·	·	·	·
CCOC(=O)c1cnc2ccccc2c1Nc1cc(C(=O)O)ccc1C	–	–	–	–	–	–	·	·	·	·	·	·
CCOC(=O)N1CCN(Cc2cn[nH]c2-c2cc3ccccc3o2)CC1	–	–	–	–	–	–	·	·	·	·	·	·
CC(=O)NC(Cc1c[nH]c2ccccc12)C(=O)OCC(=O)N1CCCCCC1 (stereo unspecified)	–	–	–	–	–	–	·	·	·	·	·	·
